# Experimental data published in PubChem BioAssay AID588382 (National Center for Advancing Translational Sciences (NCATS), 2011).
# “And” between values parts separate entries of the source, which are not always exact repeats. Equal values may be shown once. In all, about 1,300 compounds went through this assay and about 150 (12%) were called active. About 30% were inconclusive and are not listed. Calls follow the shape of the dose curve; as a rule, active = well fitted cell-killing curve with a large enough effect; inconclusive = small, poorly fitted or top-dose-only effect, or effect the other way; inactive = flat fitted curve, though single readings scatter. Shown is part of a subset that was picked to be rich in actives. A call without a number means that no potency is given here.
# Assay: qHTS of small molecules that selectively kill Giardia lamblia: Hit Validation in HepG2 cytotox;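 also: compound exposure lasted overnight at 37 deg C; nearly all actives have a fitted effect of over 55% in size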
# Conditions: cell viability; Potency: HepG2 cytotoxicity; series mostly up to 38.3 µM
# Description: Giardia lamblia is a human pathogen afflicting impoverished nations, and the most common cause of outbreaks of diarrhea in the United States. Giardia has been classified by the CDC as a category B bioterrorism organism. The favored anti giardiasis drugs in the US are metronidazole or tinidazole, compounds that have undesirable side effects. Moreover, increasing resistance to drug regimes and recurrence are a concern. It is thus clear that alternative drug treatments are needed.
# In a collaboration between the University of Maryland, College Park and the NIH Chemical Genomics Center, a bioluminescence Giardia viability assay based on the trophozoites' ATP content was developed. This assay is suitable for high throughput screening, and miniaturized the assay for compound screening in 1536-well plates. The goal of the project is to screen the Molecular Libraries Small Molecule Repository (MLSMR) for compounds that selectively kill Giardia trophozoites. This counterscreen looks at the toxicity of the compounds against the human HepG2 cell line.
# NIH Chemical Genomics Center [NCGC]
# NIH Molecular Libraries Probe Centers Network [MLPCN]
# Assay Submitter (PI): Osnat Herzberg, University of Maryland, College Park, MD.
# 4 uL of HepG2 cells ae dispensed into white 1536-well plates. They are incubated overnight at 37 deg C and then 23 nL of compounds are transferred to the wells with a pintool. Plates are incubated overnight at 37 deg C. 2 uL of ATPLite is added and the plates are incubated for 15 min at room temperature before they are read on the ViewLux for luminiescence.
# Potency is read from the fitted curve at half-maximal effect.
row,SMILES,Potency
1,O=[N+]([O-])c1cc(S(=O)(=O)N2CCCC2)ccc1N/N=C/c1ccncc1,inactive
2,O=C(Nc1nnc(SCC(=O)N2CCOCC2)s1)c1ccccc1Cl,2.07 µM (active)
3,CCCC12CN3CC(C)(CN(C1)C3c1ccc([N+](=O)[O-])o1)C2=O (stereo not drawn),inactive
4,Cc1ccc(OCC(=O)c2cc(C)n(C)c2C)c([N+](=O)[O-])n1,inactive
5,Cc1ncc([N+](=O)[O-])n1CCOC(=O)NC(NCc1ccccc1)C(Cl)(Cl)Cl (stereo not drawn),inactive
6,O=C(c1ccc([N+](=O)[O-])o1)N1CCN(c2nc3ccc(F)cc3s2)CC1,inactive
7,CN(C)C(=O)COC(=O)c1cccc(S(=O)(=O)N2CC3(C)CC2CC(C)(C)C3)c1 (stereo not drawn),inactive
8,Cc1ccc(C2=NCCn3c2c2ccccc2[n+]3[O-])cc1,inactive
9,CCC(C)Nc1ccc(NC(C)CC)cc1 (stereo not drawn),0.165 µM (active)
10,CCN(CC)CCCC(C)Nc1c2ccc(Cl)cc2nc2ccc(OC)cc12 (stereo not drawn),4.65 µM (active)
11,Brc1ccc(CNc2nc3ccccc3n2CCN2CCCCC2)cc1,inactive
12,CN1C(=O)/C(=C/c2ccc(O)c([N+](=O)[O-])c2)NC1=S,inactive
13,COC(=O)N/N=C/c1ccc([N+](=O)[O-])s1,inactive
14,Cc1ccc(CN=c2c([N+](=O)[O-])nn(-c3cccc(C)c3)n2O)cc1,inactive
15,Nc1ccc[n+](CC(=O)c2ccc(F)cc2)c1,1.65 µM (active)
16,O=[N+]([O-])c1nn(-c2ccccc2)[n+]([O-])c1N1CCN(c2ccccc2)CC1,inactive
17,O=C(COc1cccnc1[N+](=O)[O-])c1c[nH]c2ccccc12,inactive
18,Cc1ccccc1-c1nc2c(=O)n(C)c(=O)nc-2n(C)n1,3.29 µM (active)
19,COc1cccc([C@@H]2CC=C(C(=O)O)[C@H](c3cccc(Cl)c3)N2S(=O)(=O)c2ccc(C)cc2)c1,inactive
20,O=C1c2cc(F)ccc2-n2c1nc1ccccc1c2=O,5.21 µM (active)
21,Cc1cnc([N+](=O)[O-])n1CCOC(=O)NC(=O)c1ccccc1,inactive
22,CC(=O)Nc1nc(-c2cc([N+](=O)[O-])cs2)cs1,inactive
23,CCOC(=O)Cc1csc(NC(=S)NC(=O)c2ccc(C)cc2)n1,2.93 µM (active)
24,O=C(Nc1cccc(S(=O)(=O)N2CCCCC2)c1)c1ccc([N+](=O)[O-])o1,11.7 µM (active)
25,CC(=O)Nc1ccc(NC(=O)c2c([N+](=O)[O-])cnn2C)cc1,inactive

row,SMILES,Potency
1,CC(=O)c1c(C)n([O-])c2ccccc2[n+]1=O,inactive
2,CCCc1ccc(-c2cc(C(=O)N/N=C/c3ccc([N+](=O)[O-])o3)c3ccccc3n2)cc1,3.29 µM (active)
3,Cc1cccc(CCN=c2c([N+](=O)[O-])nn(-c3ccccc3)n2O)c1,inactive
4,O=[N+]([O-])c1ccc(/C=N/Nc2nc(N3CCCC3)nc(N3CCCC3)n2)o1,inactive
5,Cc1ccc([C@@H]2CC=C(C(=O)O)[C@H](c3ccccc3)N2S(=O)(=O)c2ccc(C)cc2)cc1,inactive
6,Cc1cnc([N+](=O)[O-])n1CCOC(=O)NC(=O)c1ccc(F)cc1,inactive
7,CCc1ccc([C@@H]2CC=C(C(=O)O)[C@H](c3cccc(Cl)c3)N2S(=O)(=O)c2ccc(C)cc2)cc1,inactive
8,N/C(=N\O)c1ccc([N+](=O)[O-])s1,inactive
9,CCOC(=O)c1c(C)[nH]c(C)c1S(=O)(=O)N1CCN(c2ccc([N+](=O)[O-])cc2)CC1,inactive
10,Oc1cccc(-c2nnc(-c3cccc(O)c3)nn2)c1,3.69 µM (active)
11,COc1ccc(-n2nc([N+](=O)[O-])c(=NCc3ccc4c(c3)OCO4)n2O)cc1,inactive
12,O=[N+]([O-])c1nn(-c2ccc3c(c2)OCCO3)n(O)c1=NCc1ccccc1Cl,inactive
13,Cn1nc(-c2cccnc2)nc2c(=O)n(C)c(=O)nc1-2,3.69 µM (active)
14,O=C(Nc1nc2ccccc2s1)c1ccc([N+](=O)[O-])o1,inactive
15,O=C(Nc1ccccc1N1CCN(C(=O)c2ccccc2)CC1)c1ccc([N+](=O)[O-])o1,inactive
16,CCOC(=O)N/N=C\c1ccc([N+](=O)[O-])s1,inactive
17,O=C(Nc1ccc2oc(-c3cccnc3)nc2c1)c1ccc([N+](=O)[O-])o1,13.1 µM (active)
18,CCn1c(=NC(=O)c2cccc(N3C(=O)CCC3=O)c2)sc2c(OC)ccc(OC)c21,inactive
19,CC(Oc1ccccc1)C(=O)Nc1nnc(S(=O)(=O)N2CCCCCC2)s1 (stereo not drawn),inactive
20,O=[N+]([O-])c1c(C(Cl)Cl)nn(-c2ccccc2)c1N1CCOCC1,inactive
21,CCOC(=O)c1cc([N+](=O)[O-])sc1NC(=O)CC,inactive
22,O=c1[nH]cnc2ccc([N+](=O)[O-])cc12,inactive
23,COC(=O)c1ccc(Cn2cc(C(F)(F)F)cc([N+](=O)[O-])c2=O)cc1,inactive
24,COc1ccc(N2CCCC2)c(NC(=O)c2ccc([N+](=O)[O-])o2)c1,inactive
25,Cc1cc(N/N=C/c2ccc([N+](=O)[O-])o2)nc2ccccc12,inactive

row,SMILES,Potency
1,CCOC(=O)C1CCN(c2ccc([N+](=O)[O-])c(C(C)=O)c2)CC1,inactive
2,S=C(NCCc1ccccc1)N/N=C/c1cccs1,inactive
3,CCC1CCCCN1C(=O)c1ccc([N+](=O)[O-])o1 (stereo not drawn),inactive
4,COc1ccc(-n2nc([N+](=O)[O-])c(=NCCc3ccc(Cl)cc3)n2O)cc1,inactive
5,COc1ccc(C(=O)NC2CCN(S(=O)(=O)c3ccc(F)cc3)CC2)cc1,inactive
6,CC(=O)c1c(C)n([O-])c2ccc(C)cc2[n+]1=O,inactive
7,COc1cccc([C@@H]2CC=C(C(=O)O)[C@H](c3ccccc3F)N2S(=O)(=O)c2ccc(C)cc2)c1,inactive
8,O=C(Nc1nnc(C23CC4CC(CC(C4)C2)C3)s1)c1ccco1,inactive
9,O=C(Nc1ccc2c(c1)OCCO2)c1cc(-c2ccccn2)nc2ccc(Br)cc12,inactive
10,Cc1cccc(-n2ncc3c(N4CCCC4)ncnc32)c1,2.07 µM (active)
11,Cc1ncc([N+](=O)[O-])n1CCN1C(=O)c2ccccc2C1=O,inactive
12,O=C(N/N=C/c1ccc([N+](=O)[O-])o1)c1cc(-c2ccc(-c3ccccc3)cc2)nc2ccccc12,2.61 µM (active)
13,COc1ccc2oc(=Nc3ccccc3)c(-c3nc4ccccc4[nH]3)cc2c1,7.36 µM (active)
14,O=C(Nc1nc2c(Cl)cccc2s1)c1ccc([N+](=O)[O-])o1,inactive
15,Cc1cc(C)cc(N=c2c([N+](=O)[O-])nn(-c3cccc(Cl)c3)n2O)c1,inactive
16,O=C(COc1cccnc1[N+](=O)[O-])NCc1ccc(F)cc1,inactive
17,COc1ccc(C(=O)c2c(C)oc3cc([N+](=O)[O-])c(O)c([N+](=O)[O-])c23)cc1,inactive
18,COc1ccccc1NC(=O)C(=O)N/N=C/c1ccc([N+](=O)[O-])s1,inactive
19,Cc1ccc(OCC(=O)c2cc(C)n(-c3ccccc3)c2C)c([N+](=O)[O-])n1,inactive
20,CC(C)C(=O)N1CCN(c2ccc(NC(=O)c3ccc([N+](=O)[O-])o3)cc2)CC1,5.85 µM (active)
21,O=C(O)C=C(Br)Br,inactive
22,O=[N+]([O-])c1ccc(N=NN(CCO)CCO)cc1,inactive
23,Cc1ccc(CN=c2c([N+](=O)[O-])nn(-c3ccc4c(c3)OCCO4)n2O)cc1,inactive
24,O=c1cc[nH]c2ccc([N+](=O)[O-])cc12,inactive
25,CCOC(=O)Cc1csc(SCC(=O)NC2CCCCC2)n1,inactive

row,SMILES,Potency
1,O=[N+]([O-])c1ccc2nc(-c3ccc(OC(F)F)cc3)cn2c1,inactive
2,CCOc1ccc(-c2cc(C(=O)N3CCN(c4ccccn4)CC3)c3ccccc3n2)cc1,1.65 µM (active) and 414 nM (active)
3,O=C1OC(CN(Cc2ccccc2)Cc2ccccc2)CN1N=Cc1ccc([N+](=O)[O-])o1 (stereo not drawn),inactive
4,COc1ccc(C(=O)COC(=O)c2ccccc2NS(=O)(=O)c2ccc(O)c([N+](=O)[O-])c2)cc1,inactive
5,O=[N+]([O-])c1nn(-c2ccc3c(c2)OCCO3)n(O)c1=NC1CCCCC1,inactive
6,CC(=O)c1c(COC(=O)c2ccccc2Cl)nc2ccccc2[n+]1[O-],inactive
7,COC1C(OC(=O)/C=C/C=C/C=C/C=C/C(=O)O)CCC2(CO2)C1C1(C)OC1CC=C(C)C (stereo not drawn) (tested in a mixture with another compound),inactive
8,N#Cc1c(Nc2ccccc2)[n+]([O-])c2ccc(Cl)cc2[n+]1[O-],3.29 µM (active)
9,O=C(Nc1ccc(N2CCN(C(=O)c3ccccc3)CC2)cc1)c1ccc([N+](=O)[O-])o1,4.65 µM (active)
10,Cc1ccc(S(=O)(=O)N2[C@@H](c3ccc(F)cc3)C(C(=O)O)=CC[C@H]2c2cccs2)cc1,inactive
11,O=[N+]([O-])c1ccc(CSc2nnc(-c3cnccn3)o2)cc1,inactive
12,COc1ccc(-n2nc([N+](=O)[O-])c(=NCCC3=CCCCC3)n2O)cc1,inactive
13,COc1ccc(-n2nc([N+](=O)[O-])c(=NCCc3ccc(OC)c(OC)c3)n2O)cc1,inactive
14,C=CCn1c(C)cc(C(=O)COC(=O)c2n[nH]c(=O)c3ccccc23)c1C,inactive
15,NC(=O)c1c(NC(=O)c2ccc([N+](=O)[O-])o2)sc2c1CCCC2,11.7 µM (active)
16,O=C(c1ccco1)N1CCN(c2c([N+](=O)[O-])nn(-c3cccc(Cl)c3)[n+]2[O-])CC1,inactive
17,Cc1c(Br)c([N+](=O)[O-])nn1C(C)C(=O)Nc1ccc2c(c1)OCO2 (stereo not drawn),inactive
18,[O-][n+]1c2ccccc2c2n1CCN=C2c1ccc(Cl)cc1,inactive
19,CCCc1nc2c(=O)n(C)c(=O)nc-2n(C)n1,8.26 µM (active)
20,COc1cccc2sc(N3CCN(C(=O)c4ccc([N+](=O)[O-])o4)CC3)nc12,inactive
21,CCCn1c(NC(=O)c2ccc([N+](=O)[O-])o2)nc2ccccc21,inactive
22,NC(=O)c1ccc(Nc2ccc([N+](=O)[O-])cc2[N+](=O)[O-])cc1,inactive
23,Cc1ccc2nc(N/N=C\c3ccc([N+](=O)[O-])o3)nc(-c3ccccc3)c2c1,inactive
